# Where “and” joins values, the source holds several entries; their conditions need not be identical. Identical values can stand only once. Screen size: about 6,400 compounds; about 610 (9.5%) were called active. Cut-off read from the data, not from the text of the source: active = activity change below about -70%; inconclusive = no clear call, values can overlap the other calls; inactive = above that. The entries come from a sample that favours actives as a whole. A structure can be active in one record and inactive in another.
# Test: T. gondii ME49Luc in HeLa cells, luciferase assay, 72 h, no IFN-y (AID 1259421)
# Conditions: stronger effect = lower value, concentration not given here
row,Structure (SMILES),"activity change, negative = inhibition"
1,CN1C2C[C@H](OC(=O)[C@H](CO)c3ccccc3)C[C@@H]1[C@@H](O)C2,6.31% (inactive)
2,CCNC(=O)C1OC(n2cnc3c(N)ncnc32)C(O)C1O (stereo not given),1.34% (inactive)
3,CN[C@@H](C)[C@H](O)c1ccccc1,-0.966% (inactive)
4,CC(CO)NC(=O)C1C=C2c3cccc4[nH]cc(c34)C[C@H]2N(C)C1 (stereo not given in full),15.2% (inactive) and -0.618% (inactive)
5,O=C(O[C@H]1CN2CCC1CC2)N(Cc1cc(F)c(F)c(F)c1)c1cccc(F)c1,16.6% (inactive)
6,CCCC(C)C1(CC)C(=O)NC(=O)NC1=O (stereo not given),19.8% (inactive)
7,C1CN2CCC1CC2,14.5% (inactive)
8,C=CCN1CCC23c4c5ccc(O)c4OC2C(=O)CCC3(O)C1C5 (stereo not given),-2.6% (inactive)
9,O=C(CCCN1CCC2(CC1)C(=O)N(Cc1cccc(F)c1)CN2c1ccccc1)c1ccc(F)cc1,10% (inactive) and -81.6% (active)
10,COC(=O)CN1CN(c2ccccc2)C2(CCN(Cc3ccc4ccccc4c3)CC2)C1=O,13.3% (inactive)
11,CCCC1CC2=CC(=O)CCC2(C)C2CCC3(C)C(CCC3(O)CCC(=O)O)C12 (stereo not given),13% (inactive)
12,C[C@]12CCC(=O)C=C1CC[C@@H]1[C@@H]2C(=O)C[C@]2(C)C(=O)CC[C@@H]12,8.66% (inactive)
13,C[C@@H]1O[C@@H](O[C@@H]2C[C@@H](O)[C@]3(CO)[C@H]4[C@H](O)C[C@]5(C)[C@@H](C6=CC(=O)OC6)CC[C@]5(O)[C@@H]4CC[C@]3(O)C2)[C@H](O)[C@H](O)[C@H]1O,-77.1% (active)
14,CC(=O)Oc1ccc(Cl)c2cccnc12,-3.09% (inactive)
15,COC(=O)/C=C/C(=O)N[C@@H]1CC[C@@]2(O)[C@H]3Cc4ccc(O)c5c4[C@@]2(CCN3CC2CC2)[C@H]1O5,16.5% (inactive)
16,COC[C@@H](NC(C)=O)C(=O)NCc1ccccc1,-51% (inactive)
17,CC(C)(C)NC[C@H](O)COc1cccc2[nH]c(C#N)cc12,0.543% (inactive)
18,CC(C)CCCC1(C)C=Cc2c(O)c3c(c(CCC(C)C)c2O1)OC12C(CC4CC1C(C)(C)OC2(CCC(C)C(=O)O)C4O)C3=O (stereo not given),-3.34% (inactive)
19,NCCc1cccc(O)c1,-9.36% (inactive)
20,CCN1C[C@]2(COC)CCC(OC)[C@@]34C5C[C@]6(O)[C@H](OC(=O)c7ccc(OC)cc7)C5[C@@](OC(C)=O)(C[C@H]6OC)[C@@H]([C@H](OC)C23)[C@@H]14 (stereo not given in full),-1.07% (inactive)
21,CCNC(=O)[C@H]1O[C@@H](n2cnc3c(N)ncnc32)[C@H](O)[C@@H]1O,-4.22% (inactive)
22,C=C[C@H]1CN2CC[C@H]1C[C@@H]2[C@@H](OC(=O)OCC)c1ccnc2ccc(OC)cc12,7.12% (inactive) and 13% (inactive)
23,CC1(C)C(=O)[C@@H]2O[C@@H]2[C@@]2(C)C1C[C@@H](O)[C@]1(C)C2CC[C@@]2(C)[C@H](c3ccoc3)OC(=O)C3OC321 (stereo not given in full),20.5% (inactive)
24,Oc1c(I)cc(I)cc1I,3.61% (inactive)
25,CCCCC/C=C\C/C=C\C/C=C\C/C=C\CCCC(=O)NCc1ccc(O)c(OC)c1,8.17% (inactive)
26,CC(C)(C)[C@]1(O)C[C@@H]2OC(=O)C[C@@]23C(=O)O[C@@H]2OC(=O)[C@H](O)C213 (stereo not given in full),7.37% (inactive)
27,C[C@H](NC(=O)[C@@H](N)Cc1ccc(O)cc1)C(=O)NCC(=O)N(C)[C@@H](Cc1ccccc1)C(=O)N[C@H](CO)CCS(C)=O (stereo not given in full),12.9% (inactive)

row,Structure (SMILES),"activity change, negative = inhibition"
1,CC(C)(C)c1o[nH]c(=O)c1CC(N)C(=O)O (stereo not given),-79.9% (active) and 9.91% (inactive)
2,O=C1CCC2(O)C3Cc4ccc(O)c5c4C2(CCN3CC2CC2)C1O5 (stereo not given),10.3% (inactive)
3,N#CC(C#N)=Cc1ccc([N+](=O)[O-])c(O)c1,-6.99% (inactive)
4,CC[C@@]1(O)C(=O)OCc2c1cc1n(c2=O)Cc2cc3ccccc3nc2-1,-82.2% (active) and -91.4% (active)
5,COC1C(O)CC(OC2C(O)CC(OC3C(O)CC(OC4CCC5(C)C(CCC6[C@@H]5CC(O)C5(C)C(C7=CC(=O)OC7)CCC65O)C4)OC3C)OC2C)OC1C (stereo not given in full),-82.4% (active)
6,C[CH2][Hg][S]c1ccccc1C(=O)O,-88.9% (active) and -92.1% (active)
7,NC(=O)C[S@@](=O)C(c1ccccc1)c1ccccc1,3.02% (inactive)
8,O=C1Nc2ccc(Cl)cc2C(c2ccccc2Cl)=NC1O (stereo not given),5.64% (inactive)
9,COc1cccc2c1C(=O)c1c(O)c3c(c(O)c1C2=O)C[C@@](O)(C(=O)CO)C[C@@H]3O[C@H]1C[C@H](N2CCO[C@H](OC)C2)[C@H](O)[C@H](C)O1,-77.1% (active)
10,CC(C)NCC(O)c1ccc(N)c(C#N)c1 (stereo not given),11.6% (inactive) and -5.38% (inactive)
11,O=C1NC(=S)NC(=O)C1C(=O)Nc1ccccc1,57.2% (inactive)
12,CC(=O)C1CCC2C3CCC4C[C@H](O)CCC4(C)C3C[C@H](O)C12C (stereo not given in full),3.84% (inactive)
13,CC(=O)Oc1ccc(/C=C/c2cc(OC(C)=O)cc(OC(C)=O)c2)cc1,11.4% (inactive)
14,CCC1/C=C/C=C/C[C@H](C)[C@@H](O)[C@](C)(O)C(=O)[C@@H](C)[C@H](O)[C@@H](C)C(=O)[C@H](C)[C@@H](O)[C@H](C)/C=C/C(=O)OC2[C@@H](C)C(CC1)OC1(CC[C@@H](C)C(C[C@H](C)O)O1)[C@@H]2C (stereo not given in full),-89.1% (active)
15,CC(C)(c1ccc(OCC2CO2)cc1)c1ccc(OCC2CO2)cc1 (stereo not given),9.89% (inactive)
16,CCCCCCC(C)(C)c1ccc(C2CC(O)CCC2CCCO)c(O)c1 (stereo not given),0.246% (inactive)
17,C=C1CCC2(O)C3Cc4ccc(O)c5c4C2(CCN3CC2CC2)C1O5 (stereo not given),12.3% (inactive)
18,C/C1=C/C[C@@H](/C(C)=C/c2csc(C)n2)OC(=O)C[C@H](O)C(C)(C)C(=O)[C@H](C)[C@@H](O)[C@@H](C)CCC1,-85.9% (active)
19,C[C@]12CC[C@H]3[C@@H](CC[C@@]45O[C@@H]4C(=O)C(C#N)C[C@]35C)[C@@H]1CC[C@@H]2O (stereo not given in full),6.81% (inactive)
20,C[C@]12CCC3c4ccc(OC(=O)N(CCCl)CCCl)cc4CCC3C1CC[C@@H]2O (stereo not given in full),-52.4% (inactive)
21,C=C1[C@@H](C)[C@H]2[C@H](Cc3ccccc3)NC(=O)[C@]23OC(=O)/C=C\[C@H](O)CCC[C@@H](C)C/C=C/[C@H]3[C@@H]1O,-85.5% (active)
22,O=c1[nH]c2ccc(Cl)cc2c(N[C@@H]2CN3CCC2CC3)c1-c1nc2ccccc2[nH]1,-83.1% (active)
23,CN1C(=O)CN=C(c2ccccc2)c2cc(Cl)ccc21,-6.2% (inactive)
24,Cc1ccccc1-n1c(CF)nc2ccc(N)cc2c1=O,11.5% (inactive)
25,CCOC(=O)c1ncc2[nH]c3ccc(OCc4ccccc4)cc3c2c1COC,-0.724% (inactive) and 16.8% (inactive)
26,CN1CC(CNC(=O)OCc2ccccc2)CC2c3cccc4c3c(cn4C)CC21 (stereo not given),8.87% (inactive) and 8.34% (inactive)
27,N#CC(C#N)=NNc1ccc(OC(F)(F)F)cc1,20% (inactive)

row,Structure (SMILES),"activity change, negative = inhibition"
1,C[C@H](N)Cn1ccc2cc(F)c(Cl)cc21,7.22% (inactive)
2,CCC(Oc1ccc(Cl)cc1)C(=O)OC1CC2CCC(C1)N2C (stereo not given),-2.85% (inactive) and -12.4% (inactive)
3,c1ccc2c(c1)sc1ccccc12,-5.87% (inactive)
4,O=c1ccc2cc(O[C@@H]3O[C@H](CO)[C@@H](O)[C@H](O)[C@@H]3O)c(O)cc2o1,-0.686% (inactive)
5,Cc1c(C(=O)c2cccc3ccccc23)c2cccc3c2n1[C@@H](CN1CCOCC1)CO3,46.7% (inactive)
6,FC(F)OC(F)(F)C(F)Cl (stereo not given),2.39% (inactive)
7,O=C1CCC[C@@H]2[C@@H]3CCCN4CCC[C@H](CN12)[C@@H]34,15.2% (inactive)
8,CN1C2CCC1CC(OC(=O)c1cc(Cl)cc(Cl)c1)C2 (stereo not given),-1.24% (inactive) and 2.27% (inactive)
9,NC(=O)CN1C[C@H](O)CC1=O,-40.7% (inactive)
10,CC1OC(OC2CC(O)C3(CO)C4C(O)CC5(C)C(C6=CC(=O)OC6)CCC5(O)C4CCC3(O)C2)C(O)C(O)C1O (stereo not given),-83.7% (active)
11,C[C@]12CC[C@H](O)C[C@H]1CC[C@@H]1[C@@H]2CC[C@]2(C)[C@@H](C3=CC(=O)OC3)CC[C@]12O,-86.6% (active)
12,CN1C2CCC1CC(OC(c1ccccc1)c1ccc(Cl)cc1)C2 (stereo not given),-51.9% (inactive) and 41.6% (inactive)
13,CCN(CC)CCOC1CCC2(C)C(=CCC3C4CCC(=O)C4(C)CCC32)C1 (stereo not given),-5.47% (inactive)
14,CS(=O)(=O)Nc1ccc(Cc2noc(-c3ccc4[nH]cc(CCN)c4c3)n2)cc1,0.294% (inactive)
15,Cc1ccc2c(c1)Cc1c(C(=O)NC3CCCCC3)nn(-c3ccc(Cl)cc3Cl)c1-2,-23.4% (inactive) and -2.64% (inactive)
16,Cc1[nH]cnc1CCN,7.41% (inactive)
17,C[C@]12CC[C@@H](O)C[C@@H]1CC[C@@H]1[C@@H]2CC[C@]2(C)[C@@H](C(=O)CO)CC[C@@H]12,8.82% (inactive)
18,C[C@@H]([C@H](O)c1ccccc1)N(C)C,-0.751% (inactive) and -3.37% (inactive)
19,CCCCCCCCCCCCCC(=O)O[C@@H]1[C@@H](C)[C@@]2(O)[C@@H](C=C(CO)C[C@]3(O)C(=O)C(C)=C[C@@H]23)[C@@H]2C(C)(C)[C@]12OC(C)=O,-85.6% (active) and -84.7% (active)
20,COc1cc([C@@H]2c3cc4c(c(O)c3C[C@H]3COC(=O)[C@@H]32)OCO4)cc(OC)c1OC,-71.9% (active)
21,COc1ccc(OC)c(C(O)C(C)NC(C)(C)C)c1 (stereo not given),12% (inactive)
22,CC(C)(C)CC(C)(C)c1ccc(O)cc1,5.73% (inactive)
23,NCCc1ccccn1,26.7% (inactive) and 12% (inactive)
24,C[C@]1(O)CC[C@H]2[C@@H]3CCC4=CC(=O)CC[C@]4(C)[C@@]3(F)[C@@H](O)C[C@@]21C,2.26% (inactive)
25,CC(C)[C@@H](CN1CC[C@@](C)(c2cccc(O)c2)[C@@H](C)C1)NC(=O)[C@H]1Cc2ccc(O)cc2CN1,7.74% (inactive)
26,C[C@]12Cc3cn[nH]c3C[C@@H]1CC[C@@H]1[C@@H]2CC[C@@]2(C)[C@H]1CC[C@]2(C)O,-3.74% (inactive)
